# Experimental data as given in PubChem BioAssay (EPA / NIEHS).
# Records with an inconclusive call do not appear. The source made the active and inactive calls. The calls were made as follows: active = hit-call score of the fitted dose curve at least 0.9, where 1 is the maximum; inconclusive = response in the unintended direction; inactive = score below 0.9.
# Legend:
# [1] = ArunA_NOG_NeuriteLength: ArunA Biomedical's Neurite Outgrowth (NOG) Assay for Neurite Length (AID 2283757)
# Experimental: ArunA_NOG (Neurite Outgrowth) is a cell-based, image-based assay that uses human H9-derived embryonic differentiated neurons (hNN). Measurements were taken 48 hours after chemical dosing in a 96-well plate.ArunA_NOG_NeuriteLength is an assay component measured from the ArunA_NOG assay. It is designed to make measurements of neurite outgrowth related to neurite length, using a form of morphology reporter, as detected with fluorescence intensity signals by HCS Fluorescent Imaging technology. Data from the assay component ArunA_NOG_NeuriteLength was analyzed at the endpoint, ArunA_NOG_NeuriteLength, in the positive analysis fitting direction relative to DMSO as the negative control and baseline of activity. […]
# Chemical treatment: Differentiated hNN cells were seeded and immediately exposed to test medium for 48 h. Following chemical exposure, cell bodies were stained with Hoechst 33,258 to quantitate viable neuron count and neurites were labeled with bIII-tubulin/DyLight1 488. High content imaging assessed the neurite outgrowth endpoints: neurite total length per neuron (um), neurite count per neuron, and branch points per neurite using the methods described in (Harrill et al 2010). […] Plates were then loaded into a Cellomics ArrayScan VTI HCS reader high-content imaging system (ThermoFisher Scientific, Waltham, MA) for automated image acquisition and morphometric analyses. […]
# [2] = ArunA_NOG_NeuritesPerNeuron: ArunA Biomedical's Neurite Outgrowth (NOG) Assay for Neurites Per Neuron (AID 2283758)
# Summary of the method: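 Differentiated human H9-derived neurons exposed to chemicals for 48 h from seeding, then stained with Hoechst and βIII-tubulin/DyLight 488. Automated imaging counted neurites (processes >10 um) per valid neuron; loss of signal versus DMSO scored.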
# [3] = ArunA_NOG_BranchPointsPerNeurite: ArunA Biomedical's Neurite Outgrowth (NOG) Assay for Branch Points Per Neurite (AID 2283759)
# Summary of the method: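 Automated image analysis traced neurites (processes >10 um) from valid cell bodies after Hoechst and βIII-tubulin staining. hNN cells from H9 embryonic stem cells, 48 h exposure. Fitted bidirectionally against DMSO.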
# [4] = test system: chicken Androgen Receptor (AR), gene 422165; assay: ATG_chAR_XSP1: Attagene TRANS-FACTORIAL Multi-Species (XSP1) HepG2 Assay for chicken Androgen Receptor (AR) (AID 2283768)
# Summary of the method: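 HepG2 cells transiently transfected with multiplexed GAL4-UAS reporter units expressing chimeric chicken AR-Gal4; 3 nM 6-alpha-fluorotestosterone for partial AR stimulation; 24 h after dosing, reporter mRNA by RT-PCR and capillary electrophoresis, gain-of-signal versus DMSO.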
# [5] = test system: frog Androgen Receptor (AR), gene 399456; assay: ATG_frAR_XSP1: Attagene TRANS-FACTORIAL Multi-Species (XSP1) HepG2 Assay for frog Androgen Receptor (AR) (AID 2283770)
smiles,measurement,setting,value
CC(C)(C)c1cc(O)ccc1O,outcome,[1],inactive
same,outcome,[2],inactive
ClC1(Cl)C2(Cl)C3(Cl)C4(Cl)C(Cl)(Cl)C5(Cl)C3(Cl)C1(Cl)C5(Cl)C24Cl (configuration not stated),outcome,[2],inactive
same,outcome,[3],inactive
ClCC(Cl)CCl,outcome,[3],inactive
C[C@]12CCC(=O)C[C@@H]1CC[C@@H]1[C@@H]2CC[C@]2(C)[C@@H](O)CC[C@@H]12,AC50,[4],282 nM (active)
same,AC50,[5],177 nM (active)
